Laboratory results taken from PubChem BioAssay (NCI).
The panel holds about 83,000 compounds, 20% with a hit somewhere; the sample as a whole holds those more often.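 In brief: 96-well plates, 48 h treatment, single concentration, percent growth endpoint.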 A number with no mark means an inactive call. The source made the active and inactive calls. Rule for the calls: active = growth percent below 10; inactive = the rest.

Tests used:
Assay in all cases: NCI-60 one-dose screen, 48 h (100 = growth as untreated, 0 = no growth, -100 = all killed)
[1] = tested on: HCT-15 colon; settings: 10 µM unless noted
[2] = tested on: HT29 colon; settings: 10 µM unless noted
[3] = tested on: SNB-75 CNS; settings: 10 µM unless noted
[4] = tested on: SNB-19 CNS; settings: 10 µM unless noted
[5] = tested on: U251 CNS; settings: 10 µM unless noted
[6] = tested on: PC-3 prostate; settings: 10 µM unless noted
[7] = tested on: SK-MEL-5 melanoma; settings: 10 µM unless noted
[8] = tested on: UACC-62 melanoma; settings: 10 µM unless noted
[9] = tested on: LOX IMVI melanoma; settings: 10 µM
[10] = tested on: SK-MEL-28 melanoma; settings: 10 µM unless noted
[11] = tested on: SK-MEL-2 melanoma; settings: 10 µM unless noted
[12] = tested on: EKVX NSCLC; settings: 10 µM unless noted
[13] = tested on: SN12C renal; settings: 10 µM unless noted
[14] = tested on: UO-31 renal; settings: 10 µM unless noted
[15] = tested on: TK-10 renal; settings: 10 µM unless noted
[16] = tested on: ACHN renal; settings: 10 µM unless noted
[17] = tested on: CAKI-1 renal; settings: 10 µM unless noted
[18] = tested on: A498 renal; settings: 10 µM unless noted
[19] = tested on: CCRF-CEM leukemia; settings: 10 µM unless noted
[20] = tested on: MOLT-4 leukemia; settings: 10 µM unless noted

Row | SMILES | growth [1] [%] | growth [2] [%] | growth [3] [%] | growth [4] [%] | growth [5] [%] | growth [6] [%] | growth [7] [%] | growth [8] [%] | growth [9] [%] | growth [10] [%] | growth [11] | growth [12] [%] | growth [13] [%] | growth [14] [%] | growth [15] [%] | growth [16] [%] | growth [17] [%] | growth [18] [%] | growth [19] | growth [20] [%]
1 | CC(C)(C)[Si](C)(C)OCC1OC(n2cnc3c(N)ncnc32)CC1OS(C)(=O)=O (centres undefined) | 115 | 108 | 97.4 | 108 | 91.7 | 103 | 98.5 | 90.4 | 95.4 | 105 | 105% | 105 | 101 | 86.8 | 99.7 | 114 | 96.2 | 67.6 | 101% | 105
2 | CCCCN(C(=O)CC)c1ccccc1 | 108 | 100 | 89.8 | 99.9 | 97.6 | 103 | 100 | 99.2 | 97.4 | 104 | 108% | 97 | 99.3 | 86.7 | 97.2 | 103 | 101 | 83.3 | -8.28% (active) | 
3 | CCCCCC(=O)OCCC1CCCCC1 | 107 | 101 | 89.1 | 112 | 96 | 98.7 | 100 | 104 | 98.6 | 105 | 106% | 108 | 97.2 | 92.2 | 99 | 107 | 103 | 79.3 | 83.8% | 95.7
4 | O=Cc1c(O)c2ccccc2[nH]c1=O | 95.2 | 116 | 77.9 | 104 | 94.3 | 94.4 | 95.1 | 87.9 | 98.5 | 107 | 106% | 113 | 92.3 | 81.6 | 106 | 91.5 | 98.1 | 119 | 108% | 104
5 | Nc1cc(N)ncn1 | 102 | 104 | 88.9 | 96.1 | 104 | 97.7 | 98.3 | 99.6 | 98.4 | 98.9 | 113% | 102 | 97.1 | 94 | 102 | 102 | 102 | 93.8 | 99.2% | 93.5
6 | c1ccc(-c2ccc3ccccc3c2)cc1 | 107 | 80.8 | 107 | 100 | 92.7 | 90.8 | 96.4 | 95.4 | 95.7 | 107 | 76.6% | 103 | 96.1 | 85.2 | 97.7 | 88.9 | 97.9 | 84 | 99.6% | 80.8
7 | Cc1ccccc1CC(N)C(=O)O (centres undefined) | 117 | 107 | 91.4 | 108 | 102 | 90.4 | 117 | 103 | 106 | 115 | 109% | 103 | 105 | 91.7 | 115 | 100 | 96.6 | 109 | 110% | 109
8 | CC(=O)N(C)N=Nc1ccc(C)cc1 | 107 | 116 | 93.2 | 101 | 106 | 97.7 | 103 | 101 | 98.1 | 116 | 101% | 101 | 100 | 81.6 | 92.7 | 108 | 98.6 | 100 | 95.6% | 112
9 | CCc1ccccc1C(=O)N(CC)CC | 103 | 106 | 90.6 | 105 | 103 | 102 | 104 | 99.5 | 99.2 | 102 | 123% | 96.6 | 105 | 91.1 | 106 | 104 | 99.7 | 86.1 | 97.5% | 96.4
10 | CCNc1ccc2ccccc2c1N=Nc1ccc(N=Nc2ccccc2)cc1 | 104 | 112 | 100 | 112 | 109 | 87.1 | 87.5 | 72.6 | 93.1 | 120 | 64.6% | 98.5 | 96 | 71.1 | 128 | 95.2 | 107 | 137 | 95.8% | 82.2
11 | Cc1cc2nc(C)c(C)nc2cc1C | 107 | 108 | 99.4 | 111 | 98.3 | 81.4 | 95.3 | 99.5 | 97.2 | 110 | 113% | 98.4 | 115 | 78.2 | 118 | 90.7 | 81.8 | 114 | 102% | 106
12 | NNc1ncnc2nc[nH]c12 | 44.1 | 53.7 | 89.3 | 96 | 72.2 | 63 | 71.9 | 18.7 | 30.9 | 105 | -7.36% (active) | 69.7 | 74.6 | 30.9 | 67.1 | 41.1 | 42.3 | 55.1 | 37.8% | 56.2
13 | COC1(OC)C2(Cl)C(Cl)=C(Cl)C1(Cl)C1COCC12 (centres undefined) | 103 | 99.3 | 86.3 | 100 | 103 | 97.6 | 102 | 97.4 | 107 | 105 | 89.7% | 104 | 99.2 | 91.6 | 94.7 | 108 | 93.9 | 87.6 | 103% | 102
14 | Cc1ccc2nc(N)nnc2c1 | 102 | 112 | 90.5 | 102 | 111 | 96 | 108 | 105 | 100 | 110 | 107% | 113 | 98.4 | 87.5 | 108 | 108 | 83.7 | 95.2 | 102% | 100
15 | C[C@H](CCC[C@H](C)OS(=O)(=O)c1ccccc1)OS(=O)(=O)c1ccccc1 | 101 | 111 | 88 | 94.5 | 108 | 108 | 114 | 89.8 | 101 | 118 | 98.8% | 95.2 | 99.3 | 78.8 | 103 | 106 | 92.6 | 133 | 120% | 115
16 | CC1(c2ccccc2)CO1 (centres undefined) | 102 | 112 | 89.9 | 102 | 97.6 | 104 | 105 | 104 | 103 | 105 | 107% | 111 | 107 | 85.8 | 102 | 102 | 107 | 131 | 97.7% | 99.6
17 | O=C(O)C1CSC(c2ccccc2)N1 (centres undefined) | 90.5 | 91.7 | 96.7 | 96.5 | 105 | 92.6 | 101 | 93 | 102 | 99.6 | 89.2% | 99.1 | 93.2 | 91.6 | 95.6 | 94.4 | 105 | 81 | 121% | 115
